# Compound activity: PubChem, National Center for Advancing Translational Sciences (NCATS)
# Most compounds without a hit are left out; they make up all but 14% or so of the library.
# HCMV inh: human cytomegalovirus inhibition; HFF cells, HCMV-luciferase reporter, 72 h; stronger effect = lower value; activity change, negative = inhibition, % at 57.5 µM; actives 4.5% (n = 410,000); AID 1259415; in the data active = activity change below about -60%; inconclusive = no clear call, values can overlap the other calls; inactive = above about -39%
#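 Steps: HFFs plated, 16 h 37C; compounds added; HCMV-luciferase added to MOI 1 PFU/cell; 72 h 37C; OneGlo reagent, 5 min room temperature; luminescence read, normalized to controls.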
# Pf growth 48h: inhibits P. falciparum growth in the first generation, 48 h; P. falciparum luciferase growth in erythrocytes, 48 h; Potency, µM (doses to about 28.7 µM), inactives show top-dose activity change, negative = inhibition, usual class: inhibitors; actives 5.9% (n = 310,000); note: potency is the fitted concentration of half-maximal effect
#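 Read-out is firefly luciferase luminescence from an integrated reporter in P. falciparum, so falling signal marks reduced parasite growth. Infected erythrocytes were at 2% hematocrit and 0.1% parasitemia (final) in Albumax-supplemented RPMI 1640.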
# MARV entry inh: Marburg virus entry inhibition. actives 1.8% (n = 300,000). Potency, µM (doses to about 37.8 µM), without a hit: at the highest dose activity change, negative = inhibition, most hits filed as inhibitors. Marburg virus pseudotyped entry inhibition, cell reporter. AID 540276; calls by dose curve; tested in HEK293 cells; note: potency is the fitted concentration of half-maximal effect
# Pf growth 96h: inhibits malaria parasite growth, 96 h. P. falciparum luciferase reporter growth, 96 h. Potency, µM (titrated, usually from 28.7 µM), for the others: at the highest dose activity change, negative = inhibition, actives largely listed as inhibitors. actives 6.9% (n = 320,000). AID 504834; note: potency is the fitted concentration of half-maximal effect
#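 Plates of compound plus infected erythrocytes (2% hematocrit, 0.05% parasitemia final) incubate 96 hours, 37 C, 5% CO2. Detection reagent added; reduced luminescence from the parasites' luciferase reporter flags inhibition.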
# HCV inhibitor: inhibitors of hepatitis C virus infection; Potency, µM (top dose mostly 41.8 µM), for inactives: top-dose activity change, negative = inhibition, most hits filed as inhibitors; actives 3.4% (n = 340,000); Huh7.5.1 HCVcc-Cre infection, luciferase reporter, 44 h; note: potency is the fitted concentration of half-maximal effect
#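 Compounds are dispensed onto cells plated 4 h earlier at 1,000 per well, with HCVcc-Cre virus (about 0.5 moi) added next. Following 44 h of culture, luminescent signal is measured for 15 sec after 15 min with substrate at room temperature.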
# LASV entry inh: Lassa virus entry inhibition; Lassa virus pseudotype entry inhibition, cell reporter; Potency, µM (titrated, usually from 37.9 µM), for inactives: at the highest dose activity change, negative = inhibition, actives largely listed as inhibitors; actives 1.2% (n = 300,000); calls by dose curve; tested in HEK293 cells; note: potency is the fitted concentration of half-maximal effect; nearly all actives have a fitted effect of over 50% in size
# * marks the source's active call; other numbers are inactive results; i = inactive; u = inconclusive; x = no result given; ! = repeats disagree; [ ] = dose if it differs, or a comment. Unless noted, calls come from the whole dose curve; as a rule, active = well fitted inhibition curve with a large enough effect; inconclusive = small, poorly fitted or top-dose-only effect, or another doubt; inactive = no such curve, though single readings can be large or run the other way. % is set by controls: 0 for no effect and ±100 for the full control effect.
SMILES,HCMV inh,Pf growth 48h,MARV entry inh,Pf growth 96h,HCV inhibitor,LASV entry inh
C/C(CC(=O)Nc1cccc2c1CCCC2)=N\NC(=O)c1cccc2ccccc12,-5,-6%,u,13µM*,13%,-9%
CCOCCCNC(=O)c1cc(Cl)c(NC(=O)C2=C(C)OCCS2)cc1OC,-80*,u,6%[46.1 µM],28%,u,u
COCC=CC1=CC2=CC(=O)C(C)(OC(=O)c3cnc4ccccc4n3)C(=O)C2=CN1CCc1c[nH]c2ccccc12 (stereo not drawn),x,x,22%[14.2 µM],x,x,x
N#C/C(=C/c1ccc(Sc2nc3ccccc3[nH]2)o1)c1cccc(Br)c1,-85*,x,u,-98%,8.9µM*,-26%
FC(F)(F)c1cc(CCN2C(=S)NC[C@@H]2c2ccccc2)cc(C(F)(F)F)c1,4,-15%,x,u,13%,x
O=C(CNc1cc(S(=O)(=O)N2CCOCC2)ccc1N1CCCC1)Nc1ccc(Cl)cc1F,-27,x,x,x,x,x
O=C1C(NS(=O)(=O)c2ccc(Cl)cc2)=C(N2CCCCC2)C(=O)c2ccccc21,u,u,u,u,18%,0%
CC1(C(=O)NCCc2c[nH]c3ccccc23)CCN1Cc1ccccc1OC(F)F (stereo not drawn),-96*,x,x,x,x,x
CN(C)S(=O)(=O)c1cccc(NC(=O)CN2C(=O)NC(Cc3c[nH]c4ccccc34)C2=O)c1 (stereo not drawn),-26,-5%,18%[46.1 µM],-29%,1.6µM*,4%[46.1 µM]
Cc1ccc(-c2csc(NC(=O)c3ccc(Br)cc3)c2C(=O)O)cc1,-95*,x,1.3µM*,4%,0%,u
Cc1cccc(NS(=O)(=O)c2cccc(C(=O)N3CCN(S(=O)(=O)c4ccccc4)CC3)c2)c1,-13,u,u,12µM*,u,u
COc1ccccc1NC(=O)COC(=O)c1cc(C)oc1C,-79*,x,1%[46.1 µM],x,-22%,0%[46.1 µM]
CC(C)C[C@H]1CNC(=S)N1CC1CCCN1C[C@H](Cc1ccccc1)N1C[C@H](Cc2ccc(O)cc2)N(CC2CCCCC2)C1=S (stereo partly drawn),8,x,x,x,10µM*,x
CC(=O)Nc1ccc(S(=O)(=O)N2CCN(C(=O)N3CCCCCC3)CC2)cc1,-69*,u,u,x,4%,u
CCOc1ccc(NC(=O)CSc2nnc3scc(-c4ccc(Cl)cc4)n23)cc1,-28,x,7%[46.1 µM],x,x,-21%[46.1 µM]
Fc1ccc(Nc2nc(NCc3ccco3)c3ccccc3n2)cc1,-13,0.37µM*,x,u,10µM*,x
COc1cc(/C=N\NC(=O)CNC(=O)C(c2ccccc2)c2ccccc2)ccc1O,1,u,10%[46.1 µM],u,u,-2%
COc1cccc(Cn2c(=O)n(Cc3ccccc3)c(=O)c3c2c2cc(OC)ccc2n3C)c1,16,x,x,x,x,2%[46.1 µM]
C=CCn1c(SCC(=O)c2c(N)n(C3CC3)c(=O)[nH]c2=O)nnc1-c1ccoc1C,0,9.3µM*,30%,u,10%,14%
CN(C1CCCCC1)S(=O)(=O)c1ccc2c(c1)c(=O)c(C(=O)NCCc1ccc(Cl)cc1)cn2C,32,x,-9%[46.1 µM],x,x,4%[46.1 µM]
CCOC(=O)CN(C(=O)CSc1nnc(COc2ccc(OC)cc2)n1CC)c1ccccc1,-37,8.3µM*,-29%[46.1 µM],6.6µM*,6%,29%
CC1CC(C)CN(c2nc(NCc3ccco3)nc(N)c2[N+](=O)[O-])C1 (stereo not drawn),-67*,u,-10%,u,u,u
O=C(NCCc1csc(-c2cccc(F)c2)n1)C(=O)Nc1cc(F)ccc1F,4,x,x,x,x,10%[46.1 µM]
COc1ccccc1-n1c(CNc2ccc(F)cc2)nnc1SCC(=O)Nc1cc(C)on1,u,13µM*,-2%,-30%,-13%,u
Cc1cccc(-n2ccc(=O)c(C(=O)Nc3ccc(S(=O)(=O)N4CCOCC4)cc3)n2)c1,-9,-29%,x,12µM*,7%,x
SMILES,HCMV inh,Pf growth 48h,MARV entry inh,Pf growth 96h,HCV inhibitor,LASV entry inh
COc1cccc(OCc2cc(C(=O)NCCN3CCCCC3CO)no2)c1 (stereo not drawn),u,-5%,31%,u,-25%,3%
O=C(COc1ccccc1)Nc1ccccc1N1CCN(c2ccccc2)CC1,-10,u,-13%,2.9µM*,-4%,-15%
Cc1cccc(C)c1NC1=NC(C)(C)N=C(N)N1,-20,5%,3%[46.1 µM],132%,1%,u
COC(=O)C1=C(C)Nc2ncnn2C1c1ccc(C)o1 (stereo not drawn),5,-13%,-1%,10µM*,23%,0%
CN(C(=O)COC(=O)/C=C/c1cn(-c2ccccc2)nc1-c1ccc2c(c1)OCCO2)C1CCS(=O)(=O)C1 (stereo not drawn),-27,u,-24%[46.1 µM],12µM*,u,-24%
CC(C)(C)c1csc(SCC(=O)Nc2ccc(Cl)cn2)n1,-35,12µM*,6%,u,u,u
C[C@@H](C(=O)Nc1ccc2ccccc2c1)[C@@H]1C[C@@]1(C)[C@@H](N)c1ccccc1,16,x,x,x,-10%,x
O=S(=O)(NC1CCCCCC1)c1cccc2cccnc12,24,-7%,12%,5.2µM*,6%,u
COc1cccc(-n2nnc3c(=O)n(Cc4cccc(F)c4)cnc32)c1,-7,15%,-6%,u,-2%,u
COc1cccc(NC(=O)CSC2=Nc3ccccc3N=C(c3ccc(F)cc3)C2)c1,u,x,x,x,x,-11%[46.1 µM]
CCCCN(CCCC)CCNC(=O)c1cn(C)c2ccc(S(=O)(=O)N3CCCC3)cc2c1=O,16,-19%,8%[46.1 µM],12µM*,5%,8%[46.1 µM]
C#CCOCCOCCOCCNc1nc(N2CCN(C(=O)[C@H]([C@@H](C)CC)n3cc(CCCN=C(N)N)nn3)CC2)nc(N2CCN(C(=O)[C@H](C)n3cc(CCCN=C(N)N)nn3)CC2)n1,x,u,2%,0.17µM*,-1%[8.37 µM],-19%
Cc1ccc(S(=O)(=O)N2CCN(C(=S)NCCc3ccccc3)CC2)cc1,-36,u,x,7.4µM*,-12%,x
CCCCNc1ncnc2c1nnn2C,54,x,x,x,x,-6%[46.1 µM]
Cc1ccc2[nH]c(=O)c(CN(CCc3ccccc3)Cc3nnnn3CC3CCCO3)cc2c1 (stereo not drawn),-14,u,u,u,u,u
COc1cc(C(=O)NC(=S)Nc2ccccc2N2CCCC2)cc(OC)c1OC,u,0%,x,-11%,11µM*,x
CN1CCC(N(C)C(=S)NC(=O)c2cc(-c3cccc(Br)c3)nc3ccccc23)CC1,5,u,22%[46.1 µM],u,2%,26%
CCOC(=O)c1c(C)[nH]c(C)c1S(=O)(=O)N1CCCC(C(=O)N2CCN(c3cccc(C)c3C)CC2)C1 (stereo not drawn),13,x,x,x,x,11µM*
Cc1ccc(C(=O)CSC2=C(C#N)C(c3ccco3)C3=C(CC(C)(C)CC3=O)N2)cc1 (stereo not drawn),-68*,x,u,0%,u,u
